Screens deposited in PubChem by National Center for Advancing Translational Sciences (NCATS).
Pf growth 96h – P. falciparum growth inhibition at 96 hour, primary screen for plastid delayed-death inhibitors. P. falciparum luciferase reporter growth, 96 h. Potency, µM (titrated, usually from 28.7 µM), without a hit: top-dose activity change, negative = inhibition, hits mostly inhibitors. hit rate 6.9% among 320,000. AID 504834; also: potency is read from the fitted curve at half-maximal effect; % is scaled to controls: 0 for no effect and ±100 for the full control effect
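Plates of compound plus infected erythrocytes (2% hematocrit, 0.05% parasitemia final) incubate 96 hours, 37 C, 5% CO2. Detection reagent added; reduced luminescence from the parasites' luciferase reporter flags inhibition.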
HCV inh – blocks hepatitis C virus | Huh7.5.1 HCVcc-Cre infection, luciferase reporter, 44 h | Potency, µM (titrated, usually from 41.8 µM), for the others: top-dose activity change, negative = inhibition, most hits filed as inhibitors | hit rate 3.4% among 340,000; also: potency is read from the fitted curve at half-maximal effect; % is scaled to controls: 0 for no effect and ±100 for the full control effect
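A cell-based infection assay in which seeded cells (1,000 per well) receive test compound after 4 h, are inoculated with HCVcc-Cre at approximately 0.5 moi, and are incubated 44 h before luminescence detection.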
Shiga toxin inh – blocks Shiga toxin action in Vero cells; inhibition, % at 38.7 µM; hit rate 9.2% among 290,000; AID 2315; Vero cells, Shiga toxin protein synthesis inhibition reporter; in the data active = inhibition mostly above about 28%, no sharp cut-off; inactive = mostly below about 43%; also: 0% is about no effect
HCMV antiviral – inhibitors of human cytomegalovirus; hit rate 4.5% among 410,000; HFF cells, HCMV-luciferase reporter, 72 h; hits give low values; activity change, negative = inhibition, % at 57.5 µM; in the data active = activity change below about -60%; inconclusive = no clear call, values can overlap the other calls; inactive = above about -39%; also: % is scaled to controls: 0 for no effect and ±100 for the full control effect
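HFF cells seeded 16 h at 37C, treated with compounds, infected with luciferase-reporter HCMV at MOI 1 PFU/cell; luciferase read at 72 h post infection, normalized to buffer-only and Salinomycin controls.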
CHX counter – counter-screen hit for Shiga toxin inhibitors, cycloheximide | cell reporter, cycloheximide protein synthesis inhibition counterscreen | max response, % | hit rate 12% among 300,000 | AID 2314; in the data active = max response mostly above about 13%, no sharp cut-off; inactive = mostly below about 14%; also: read at 38.3 µM for the half of the compounds with a filed dose; 0% is about no effect
Pf growth 48h – P. falciparum growth inhibition at 48 hours (one generation). P. falciparum luciferase growth in erythrocytes, 48 h. Potency, µM (doses to about 28.7 µM), for inactives: at the top dose activity change, negative = inhibition, actives largely listed as inhibitors. hit rate 5.9% among 310,000; also: potency is read from the fitted curve at half-maximal effect; % is scaled to controls: 0 for no effect and ±100 for the full control effect
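Parasite viability was followed by luminescence of a genomically integrated firefly luciferase. Cultures held 0.1% parasitemia at 2% hematocrit (final), incubated under 5% CO2 at 37 C.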
* hit, by the source's call; i = inactive; u = inconclusive; x = not tested or not shown; ! = a repeat was not active. An excerpt weighted towards active compounds, which were near 21% of everything screened. Unless noted, calls follow the shape of the dose curve; as a rule, active = well fitted inhibition curve with a large enough effect; inconclusive = small, poorly fitted or top-dose-only effect, or another doubt; inactive = no such curve, though single readings can be large or run the other way.

SMILES	Pf growth 96h	HCV inh	Shiga toxin inh	HCMV antiviral	CHX counter	Pf growth 48h
Cc1ccc(C)c(Nc2ncnc(N)c2[N+](=O)[O-])c1	2.08µM*	6.2%	-4.9	-27.0	-2.8	2.5%
NC(=O)c1ccc(NS(=O)(=O)c2ccc(S(=O)(=O)N3CCCC3)cc2)cc1	x	x	x	-7.5	x	x
O=C(O)CC(NC(=O)/C(=C/c1ccccc1)NC(=O)c1ccccc1)c1ccccc1 (stereo unspecified)	-2.7%	5.0%	-2.0	-36.2	0.7	-21.3%
O=C(Cc1ccc(NC(=O)N2CCCCc3ccccc32)cc1)NCc1ccccc1Br	x	x	x	25.5	x	x
O=C(Cn1c(=O)c2c(ncn2Cc2ccccc2)n(Cc2ccccc2)c1=O)N1CCc2ccccc21	x	16.3%	-22.9	-15.4	-3.3	3.29µM*
CCn1nnc(-c2ccc(N)cc2)n1	6.9%	-0.4%	22.6	-14.6	12.3	29.1%
Cc1ccc(OCCCCN(C)Cc2ccccc2)c(Br)c1	43.6%	u	-2.7	44.0	-2.1	u
COc1ccc(CNC(=O)C2CCN(c3nc4ccc(C)cc4[nH]3)CC2)cc1	x	x	x	25.6	x	x
CSc1nsc(/C=C/Nc2cccc(Cl)c2)c1C#N	u	u	29.6	51.3	1.0	u
O=C(Nc1cccc(Oc2ccccc2)c1)C1Cc2c(-c3cccc(F)c3)ccnc2O1 (stereo unspecified)	x	x	x	-14.1	x	x
CCCN(CCC)C(=O)Cn1c(=O)n(-c2cccc(OC)c2)c(=O)c2c(C)c(C(=O)N(C)C)sc21	x	x	x	48.0	x	x
COc1cccc(NC(=O)CCc2nc(-c3ccccc3F)no2)c1	x	u	13.1	5.3	16.8*	9.1%
Cc1ccc(OCc2ccc(C(=O)NCc3cccnc3)cc2)cc1C	20.6%	u	51.5*	-72.3*	32.7*	-0.7%
CC(C)N(C(=O)Cn1cc(S(=O)(=O)CC(=O)Nc2ccccc2)c2ccccc21)C(C)C	8.28µM*	6.9%	-11.0	-7.5	8.1	u
CCOC(=O)c1sc(NC(=O)Nc2ccccc2Cl)cc1C	-74.9%	u	112.8*	-73.8*	69.0*	-45.1%
CCC1(C(N)=O)CC2C=CC1C2 (stereo unspecified)	x	17.5%	x	6.0	x	x
CC1(C)C(=O)OC(c2cc(Br)ccc2O)C(C)(C)C1=O (stereo unspecified)	30.6%	13.3%	-13.9	u	0.3	11.7µM*
CN(C)S(=O)(=O)c1cccc(NC(=O)c2ccc(S(=O)(=O)N3CCCC3)cc2)c1	u	10µM*	x	-15.8	x	-23.2%
CCC(Sc1nc(C)cc(C)n1)C(=O)NC1=NN=C(c2ccc(C)cc2)CS1 (stereo unspecified)	10.4µM*	u	-24.2	-105.5*	-4.8	u
Cc1nc(-c2ccc(Cl)cc2)sc1C1(C)CC(c2cccnc2)=NO1 (stereo unspecified)	13.2%	-13.8%	80.4*	44.0	112.0*	49.3%
COc1cccc(-c2cc(C(=O)Nc3ccccc3)c3ccccc3n2)c1	x	-13.9%	x	-34.2	x	x
CN(C(=O)c1cc2c(s1)-c1ccccc1S(=O)(=O)C2)c1ccccc1F	u	-9.8%	2.3	0.0	10.9	u
O=C(Nc1cccc(S(=O)(=O)N2CCCCC2)c1)c1ccccc1NS(=O)(=O)c1ccc(F)cc1	8.28µM*	u	24.0	-97.6*	0.5	11.7µM*
CCOc1ccc(OCCOCCN2CCc3ccccc3C2)cc1	62.8%	-23.3%	15.8	34.0	-1.1	30.5%
Cc1ccc(-c2nnc(NC3CCCCC3)c3ccccc23)cc1S(=O)(=O)N1CCN(C)CC1	u	-29.4%	-16.7	-73.5*	0.8	x
SMILES	Pf growth 96h	HCV inh	Shiga toxin inh	HCMV antiviral	CHX counter	Pf growth 48h
Cc1ccc(C(=O)c2coc3ccc(O)cc23)cc1	462.5%	-11.5%	40.9*	-27.0	33.9*	297.9%
Cc1cccc2nc(-c3ccccn3)c(Nc3ccc(F)cc3)n12	x	x	x	-97.2*	x	x
CCOC(=O)C1=C(c2cccc(Oc3ccccc3)c2)NC(=S)NC1C (stereo unspecified)	x	8.91µM*	11.8	u	10.6	-28.2%
CCc1nn2c(=O)cc(COC(=O)C3CCCCC3)nc2s1	x	x	x	-2.6	x	x
Cc1ccc(C)n1-c1cccc(NC(=O)c2ccccc2)c1	13.4%	u	38.5*	-7.4	19.2*	u
COc1ccc2c(CC(=O)N3CCN(S(=O)(=O)c4ccc(F)cc4)CC3)coc2c1	u	2.0%	x	13.9	x	u
O=C(Nc1nc(-c2ccccn2)cs1)Nc1ccc(F)cc1F	1.65µM*	u	84.5*	u	35.0*	1.47µM*
COc1ccc(NC(=O)c2cc(-c3ccccc3)on2)cc1	148.7%	3.6%	x	8.2	19.4*	85.0%
COc1ccc(-c2cc(=O)oc3cc(OC(C)C(=O)NCCCn4ccnc4)ccc23)cc1 (stereo unspecified)	u	u	-8.5	-20.3	-0.6	u
Cc1cc(C)nc(N2CCCC(C(=O)Nc3nc4ccc(S(C)(=O)=O)cc4s3)C2)n1 (stereo unspecified)	x	u	-14.3	8.1	1.4	7.38µM*
CCOC(=O)C1=C(CN2CCC(C)CC2)NC(=O)NC1c1ccc(F)cc1 (stereo unspecified)	x	x	x	-3.0	x	x
Cc1ccc(N2CCN(C(=O)c3ccccc3F)CC2)c(C)c1	3.29µM*	-17.3%	-7.2	15.1	-2.3	-15.3%
Clc1ccc(-c2nc3sccn3c2/C=N/OCc2ccc(Cl)c(Cl)c2)cc1	x	x	22.9	x	11.0	x
COc1cc(-c2cc(C(=O)NCc3ccco3)c3ccccc3n2)cc(OC)c1OC	10.4µM*	u	27.0	48.4	23.2*	u
O=C(Nc1ccc2c(c1)OCCO2)c1cccc(S(=O)(=O)N2CCOCC2)c1	x	-23.9%	68.2*	51.4	27.6	79.4%
OC(COCC1COc2ccccc2O1)CN1CCN(c2ccccc2F)CC1 (stereo unspecified)	7.38µM*	-15.3%	-11.8	-9.1	15.1	31.5%
CC(C)NC(=O)c1onc(CSc2nc3ccccc3[nH]2)c1C(=O)NC(C)C	0.0%	31.9%	-3.3	-22.3	-2.1	8.3%
CCn1cc(C(=O)N[C@H](C(=O)NCCCn2ccnc2)C(C)C)c(=O)c2cc3c(cc21)OCO3	7.9%	18.3%	-3.9	-28.6	-1.7	-14.8%
NC1(N2SC(S)=C3CCCC=C32)CCCCC1	x	x	x	-23.8	x	x
O=C(NNC(=S)NCc1ccccc1)c1ccc(Br)cc1	17.2%	19.4%	17.0	-25.3	-2.1	28.0%
C[C@@H](C(=O)NC1CCN(Cc2ccccc2)CC1)N1C(=O)N2CCc3c([nH]c4ccccc34)[C@@]2(C)C1=O	u	7.94µM*	-9.4	-13.0	-3.4	-11.8%
